In PubChem BioAssay (Tox21):
Several values for one entry are separate records, joined by “and”; a condition that tells them apart may be missing. Identical values can stand only once. Unmarked numbers belong to inactive results. Records with an inconclusive call do not appear. Entries that show only a call come without a potency. Activity calls are given as the source filed them. Calls come from the whole dose curve; as a rule, active = well fitted curve in the direction sought with a large enough effect in the repeat runs; inconclusive = weak or mixed curves; inactive = no such curve, though single readings can be large; an effect the other way counts as inactive or inconclusive.

Assay: qHTS assay for small molecule disruptors of the mitochondrial membrane potential (AID 720635); note: potency is the fitted concentration of half-maximal effect
Conditions: HepG2 mitochondrial membrane potential, Mito-MPS dye ratio; series mostly up to 83.2 µM
In short: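 HepG2 cells exposed to compound 1 hr at 37C, then Mito-MPS dye 30 min. Ratio read of aggregate (540/590 nm) versus monomer (490/535 nm) fluorescence.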

Row | SMILES | Potency
1 | O=C1c2ccccc2C(=O)C1(O)O | 24.5 µM (active)
2 | CCOC(=O)c1ccc(OCCN2C[C@H](O)[C@@H](O)[C@H](O)[C@H]2CO)cc1 | inactive
3 | CC(C)C=O | inactive
4 | COc1ccccc1N1CCN(CCCCNC(=O)c2ccc(-c3ccc(C(C)=O)cc3)cc2)CC1 | inactive
5 | O=C(CCc1ccc(O)cc1)c1c(O)cc(O)cc1O | 3.13 µM (active)
6 | CC(=O)OCC[N+](C)(C)C | inactive
7 | O=c1c(O)c(-c2ccc(O)cc2)oc2cc(O)cc(O)c12 | 3.84 µM (active) and 328 nM (active)
8 | CC/C=C1/OC(=O)c2ccccc21 | inactive
9 | O=C1c2ccccc2C(=O)c2c(O)c(O)cc(O)c21 | 27.3 µM (active)
10 | CC(CCC(=O)O)C(=O)O (stereo not drawn) | inactive
11 | C=C(C)C(=O)OCCCCCCCCCCCCC | inactive
12 | Clc1cc(Cl)nc(Cl)n1 | inactive
13 | O[C@@H]1CO[C@H]2[C@@H]1OC[C@@H]2O | inactive
14 | COc1cc(C(=O)NCCCCCC(=O)O)cc(OC)c1OC | inactive
15 | CC(=O)[C@H]1[C@H](C#N)C[C@H]2[C@@H]3CC=C4C[C@@H](O)CC[C@]4(C)[C@H]3CC[C@@]21C | inactive

Assay: qHTS assay to test for compound auto fluorescence at 590 nm (red) in HepG2 cells (AID 720674)
Conditions: HepG2 autofluorescence, red 540/590 nm, 1 h; series mostly up to 91.3 µM
In short: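 Fluorescence at 590 nm emission following 540 nm excitation was recorded from HepG2 wells one hour after compound transfer, with DMSO-only wells as vehicle and Rose Bengal sodium equivalency as the scale.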

Row | SMILES | outcome | fluorescence, relative to Rose Bengal
16 | CC(C)COCC(CN(Cc1ccccc1)c1ccccc1)N1CCCC1 (stereo not drawn) | inactive | –
17 | C=C(C)CCCC(C)CCO (stereo not drawn) | inactive | –
18 | C=CC(=O)[O-].C=CC(=O)[O-].[Zn+2] | inactive | –
19 | CC(C)C=O | inactive | –
20 | CCCCCCNC(=O)n1cc(F)c(=O)[nH]c1=O | inactive | –
21 | CCn1cc(C(=O)O)c(=O)c2cc(F)c(N3CCNCC3)cc21 | inactive | –
22 | O=C1NC(=O)c2cc([N+](=O)[O-])ccc21 | inactive | –
23 | OC(CCN1CCCC1)(c1ccccc1)C1CCCCC1 (stereo not drawn) | – | 0.15% [at 18.6 µM]
24 | O=C(CCc1ccc(O)cc1)c1c(O)cc(O)cc1O | inactive | –
25 | CC(=O)OCC[N+](C)(C)C | inactive | –
26 | CCC=CC#N | inactive | –
27 | O=c1c(O)c(-c2ccc(O)cc2)oc2cc(O)cc(O)c12 | inactive | –
28 | CC/C=C1/OC(=O)c2ccccc21 | inactive | –
29 | CC(=O)Nc1ccc(C)cc1C | inactive | –
30 | O=C1c2ccccc2C(=O)c2c(O)c(O)cc(O)c21 | inactive | –
31 | CC(CCC(=O)O)C(=O)O (stereo not drawn) | inactive | –
32 | C=C(C)C(=O)OCCCCCCCCCCCCC | inactive | –
33 | CCC1NC(=O)c2cc(S(N)(=O)=O)c(Cl)cc2N1 (stereo not drawn) | – | 0.403% [at 18.6 µM]
34 | CC(C)C(O)(c1ccc(OC(F)(F)F)cc1)c1cncnc1 (stereo not drawn) | inactive | –
35 | C1C[C@@H]2[C@H]3CC[C@H](C3)[C@@H]2C1 | inactive | –
36 | C=C(C)[C@@H]1CCC2=CCC[C@@H](C)[C@]2(C)C1 | inactive | –
37 | O[C@@H]1CO[C@H]2[C@@H]1OC[C@@H]2O | inactive | –
38 | COc1cc(C(=O)NCCCCCC(=O)O)cc(OC)c1OC | inactive | –
39 | CC(=O)[C@H]1[C@H](C#N)C[C@H]2[C@@H]3CC=C4C[C@@H](O)CC[C@]4(C)[C@H]3CC[C@@]21C | inactive | –
40 | O=c1[nH]c2ccc(Cl)cc2o1 | inactive | –
41 | CCC(=O)OC | inactive | –
42 | C=CC(=O)OCC1CC2CC1C1CCC(COC(=O)C=C)C21 (stereo not drawn) | inactive | –
43 | Cc1cc2c(OCC(CNC(C)(C)C)OC(=O)c3ccccc3)cccc2[nH]1 (stereo not drawn) | inactive | –
